DT40 TDP1 CPT = growth inhibition of DT40 Tdp1-/-;hTDP1 cells with camptothecin (screen for TDP1 inhibitors) | hit rate 12% among 420,000 | AID 686979 | Potency, µM (highest dose often 46.2 µM), without a hit: top-dose activity change, negative = growth inhibition, hits mostly inhibitors | chicken DT40 Tdp1-/-;hTDP1 cells + 20 nM CPT, ATP luminescence, 48 h; further: potency means the concentration at half of the fitted maximal effect; nearly all actives have a fitted effect of over 55% in size
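Cell growth measured by CellTiter-Glo luminescence after a minimum 48 h, 37 C compound exposure with 20 nM CPT in Tdp1-knockout DT40 cells stably expressing hTDP1, seeded 400/well; qHTS titration format.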
HT1080 IDH1KD tx = toxicity to HT-1080 IDH1 knockdown cells (counter line); HT-1080 IDH1 knockdown viability, ATP luminescence, 48 h; Potency, µM (series often up to 46.1 µM), for inactives: at the highest dose activity, negative = toxicity, usual class: cytotoxic; hit rate 2% among 360,000; AID 686971;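 further: potency means the concentration at half of the fitted maximal effect; 0% = DMSO wells and -100% = cell-free medium wells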
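Luminescent ATP read-out (CellTiter-Glo, 10 min at room temperature) after 48 h compound exposure at 37 °C gave viability of IDH1-knockdown HT-1080 cells. Activity was normalised to DMSO and cell-free wells, then fitted as concentration-response curves.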
DT40 TDP1 no CPT = qHTS for Inhibitors of human tyrosyl-DNA phosphodiesterase 1 (TDP1): qHTS in cells in absence of CPT; DT40 Tdp1-/- hTDP1 cells, no CPT, ATP luminescence, 48 h; hit rate 15% among 420,000; AID 686978, 2013; Potency, µM (highest dose often 46.2 µM), inactives show at the highest dose activity change, negative = growth inhibition, most hits filed as inhibitors; further: potency means the concentration at half of the fitted maximal effect; nearly all actives have a fitted effect of over 55% in size
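Cells were dispensed at 400 per well, compounds added by pin tool, plates incubated ≥48 hr at 37 °C, then CellTiter-Glo added for 30 min at room temperature before luminescence reading. Line: DT40 Tdp1-/- complemented with hTDP1; camptothecin omitted.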
HT1080NT lethal = kills 2HG-producing HT-1080-NT fibrosarcoma cells; HT-1080-NT fibrosarcoma viability, CellTiter-Glo ATP luminescence, 48 h; Potency, µM (top dose mostly 46.1 µM), inactives show at the top dose activity, negative = less viability, usual class: cytotoxic; hit rate 1.6% among 360,000;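 further: NT is the 2HG producing partner of a matched IDH1 knockdown line; potency means the concentration at half of the fitted maximal effect; 0% = DMSO-treated cells and -100% = media-only wells without cells; nearly all actives have a fitted effect of over 55% in size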
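Toxicity toward the 2HG-producing NT line was scored as %Activity, normalised to DMSO and no-cell wells, from CellTiter-Glo luminescence after 48 hours' treatment.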
IL-1B inflam inh = inhibitors of inflammasome signaling (IL-1 beta secretion) | THP-1 LPS/ATP IL-1B secretion, AlphaLISA, 16 h; hits give low values | activity change, % at 57.5 µM | hit rate 4.7% among 360,000 | AID 743279; in the data active means activity change below about -50%; inconclusive means mostly about -30% to -49%
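Secreted IL-1B measured by AlphaLISA bead assay after 16 h compound exposure of THP-1 cells; compounds (final up to 57.5 uM) added 1 h before LPS (250 ng/mL) and ATP (1.25 mM) stimulation; lower signal means less secretion.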
Numbers without * were called inactive; [ ] = dose if it differs, or a comment. Most compounds without a hit are left out; they make up all but 19% or so of the library. Unless noted, the call rests on the fitted dose curve; in most records, active means well fitted curve in the direction sought with a large enough effect; inconclusive means small, poorly fitted or top-dose-only effect, or another doubt; inactive means no such curve, though single readings can be large; an effect the other way counts as inactive or inconclusive. Unless noted, on the % scale 0 is the no-effect control and ±100 the full control effect.

What do the screens show for `CC(c1ccccc1)N1CCn2c(nc3cc(NS(C)(=O)=O)ccc32)C1` (centres undefined)?
DT40 TDP1 CPT: 0.8%; HT1080 IDH1KD tx: -14.7%; DT40 TDP1 no CPT: inconclusive; HT1080NT lethal: 0.7%; IL-1B inflam inh: 103.0

Results for CCN(c1ccccc1)S(=O)(=O)c1ccc(C(=O)N(C)Cc2cccs2)cc1 ?
DT40 TDP1 CPT: inconclusive; HT1080 IDH1KD tx: -5.6%; DT40 TDP1 no CPT: 23.1µM*; HT1080NT lethal: 3.6%[9.24 µM]; IL-1B inflam inh: -14.9

Results for COc1ccc(-c2c(-c3ccsc3)oc3ccc(N4CCOCC4)cc23)cn1 ?
DT40 TDP1 CPT: inconclusive; HT1080 IDH1KD tx: 4.0%; DT40 TDP1 no CPT: 16.4µM*; HT1080NT lethal: 0.0%; IL-1B inflam inh: -11.2

How did COc1ccc(NC(=O)C2Cc3c(-c4ccco4)ccnc3O2)cc1OC (centres undefined) do in these assays?
DT40 TDP1 CPT: 23.1µM*; HT1080 IDH1KD tx: -22.8%; DT40 TDP1 no CPT: inconclusive; HT1080NT lethal: -4.2%; IL-1B inflam inh: -2.2

Results for CCc1nnc(NS(=O)(=O)c2ccc(N3C(=O)c4ccc(C(=O)O)cc4C3=O)cc2)s1 ?
DT40 TDP1 CPT: 5.6%; HT1080 IDH1KD tx: 28.4%; DT40 TDP1 no CPT: -0.9%; HT1080NT lethal: 21.7%; IL-1B inflam inh: 6.6

What do the screens show for `CCN(C(=O)COC(=O)/C=C/c1ccc2c(c1)OCO2)c1c(N)n(Cc2ccccc2)c(=O)[nH]c1=O`?
DT40 TDP1 CPT: inconclusive; HT1080 IDH1KD tx: 0.0%; DT40 TDP1 no CPT: -17.3%; HT1080NT lethal: 6.2%; IL-1B inflam inh: 10.8

How did COc1cc(/C=C2\SC(=S)N(CCC(=O)Nc3ccc(O)cc3)C2=O)cc(OC)c1OC do in these assays?
DT40 TDP1 CPT: inconclusive; HT1080 IDH1KD tx: inconclusive; DT40 TDP1 no CPT: 16.4µM*; HT1080NT lethal: inconclusive; IL-1B inflam inh: 36.7

What do the screens show for `Cc1ccc(S(=O)(=O)N2C[C@H]3n4c(=O)ccc(=O)n4C[C@H](OC(=O)NCc4ccccc4F)[C@@]3(O)C2)cc1`?
DT40 TDP1 CPT: inconclusive; HT1080 IDH1KD tx: inconclusive; DT40 TDP1 no CPT: 20.6µM*; HT1080NT lethal: -27.1%; IL-1B inflam inh: -107.9*

How did Cc1ccccc1NC(=O)Cc1nc(COC(=O)Cc2cccc(C(F)(F)F)c2)cs1 do in these assays?
DT40 TDP1 CPT: inconclusive; HT1080 IDH1KD tx: 6.2%; DT40 TDP1 no CPT: inconclusive; HT1080NT lethal: 7.1%; IL-1B inflam inh: 15.5

How did O=C(c1ccccc1)N1CCN(c2ncnc3sc4c(c23)CCC4)CC1 do in these assays?
DT40 TDP1 CPT: 20.6µM*; HT1080 IDH1KD tx: -25.8%; DT40 TDP1 no CPT: 23.1µM*; HT1080NT lethal: -5.4%; IL-1B inflam inh: 0.0

Results for Cc1cccc(COC[C@H](CC(C)C)N2CCN(C(=O)c3ccc(C(F)(F)F)cc3)CCC2=O)c1 ?
DT40 TDP1 CPT: inconclusive; HT1080 IDH1KD tx: inconclusive; DT40 TDP1 no CPT: 16.4µM*; HT1080NT lethal: -23.6%; IL-1B inflam inh: inconclusive

How did CN(CCN1CCOCC1)C(=O)C1CCC(=O)N(Cc2ccc(Cl)cc2)C1 (centres undefined) do in these assays?
DT40 TDP1 CPT: -1.8%; HT1080 IDH1KD tx: 8.0%; DT40 TDP1 no CPT: -4.9%; HT1080NT lethal: 16.2%; IL-1B inflam inh: -5.9

How did CCCn1c(=O)c2c(nc3n2CCCN3Cc2ccccc2)n(C)c1=O do in these assays?
DT40 TDP1 CPT: inconclusive; HT1080 IDH1KD tx: -18.3%; DT40 TDP1 no CPT: -15.3%; HT1080NT lethal: -7.0%; IL-1B inflam inh: -5.8

How did CCOc1cc(/C=N/NC(=O)c2cccc([N+](=O)[O-])c2)ccc1OS(=O)(=O)c1ccccc1 do in these assays?
DT40 TDP1 CPT: inconclusive; HT1080 IDH1KD tx: inconclusive; DT40 TDP1 no CPT: 18.4µM*; HT1080NT lethal: inconclusive; IL-1B inflam inh: -10.7

Results for COc1ccc(C(=O)Cn2cc[n+](C)c2)cc1 ?
DT40 TDP1 CPT: 10.6%; HT1080 IDH1KD tx: 3.4%; DT40 TDP1 no CPT: -6.3%; HT1080NT lethal: 11.8%; IL-1B inflam inh: 45.0

What do the screens show for `COc1ccc(NC(=O)c2cc(Br)ccc2Cl)c([N+](=O)[O-])c1`?
DT40 TDP1 CPT: 1.0%; HT1080 IDH1KD tx: -29.0%; DT40 TDP1 no CPT: -14.8%; HT1080NT lethal: -26.9%; IL-1B inflam inh: -4.1

What do the screens show for `CN(CCc1ccccc1)C(C(=O)Nc1ccc2c(c1)OCCO2)c1ccnc2ccccc12` (centres undefined)?
DT40 TDP1 CPT: inconclusive; HT1080 IDH1KD tx: inconclusive; DT40 TDP1 no CPT: inconclusive; HT1080NT lethal: inconclusive; IL-1B inflam inh: -17.7

Results for COC(=O)[C@]1(CC(C)C)N[C@H](c2ccc(-c3cccc(Cl)c3)cc2)[C@@H]2C(=O)N(C)C(=O)[C@@H]21 ?
DT40 TDP1 CPT: 13µM*; HT1080 IDH1KD tx: -16.3%; DT40 TDP1 no CPT: 25.9µM*; HT1080NT lethal: inconclusive; IL-1B inflam inh: inconclusive

Results for NC(=O)CC(NC(=O)Cc1cccc2ccccc12)c1ccc(N2CCc3ccccc3C2)c([N+](=O)[O-])c1 (centres undefined) ?
DT40 TDP1 CPT: 16.4µM*; HT1080 IDH1KD tx: -18.0%; DT40 TDP1 no CPT: inconclusive; HT1080NT lethal: -26.9%; IL-1B inflam inh: inconclusive

Results for O=C(Nc1ccc([N+](=O)[O-])cc1)c1ccccc1 ?
DT40 TDP1 CPT: -1.8%; HT1080 IDH1KD tx: 1.1%; DT40 TDP1 no CPT: -14.7%; HT1080NT lethal: -1.3%; IL-1B inflam inh: -0.8

How did CC(=O)N1CCc2c(sc3c2c(=O)n(CCc2ccccc2)c(=O)n3Cc2ccccc2C)C1 do in these assays?
DT40 TDP1 CPT: 14.6µM*; DT40 TDP1 no CPT: 16.4µM*

What do the screens show for `O=C(O)C1CCCC1`?
DT40 TDP1 CPT: 0.1%; DT40 TDP1 no CPT: 0.6%

What do the screens show for `O=C(CN1C(=O)C2CC=CCC2C1=O)NCC1COc2ccccc2O1` (centres undefined)?
DT40 TDP1 CPT: -19.4%; HT1080 IDH1KD tx: 4.5%; DT40 TDP1 no CPT: -17.6%; HT1080NT lethal: -0.1%; IL-1B inflam inh: 13.9

Results for CCCCNC(=O)C1(C)CCN1C(=O)c1ccc(OC)c(C(F)(F)F)c1 (centres undefined) ?
DT40 TDP1 CPT: inconclusive; HT1080 IDH1KD tx: -0.5%; DT40 TDP1 no CPT: inconclusive; HT1080NT lethal: -4.2%; IL-1B inflam inh: 28.8

How did Cn1c(=O)c2c(nc(NCc3ccccc3)n2CCCc2ccccc2)n(C)c1=O do in these assays?
DT40 TDP1 CPT: 9.2µM*; HT1080 IDH1KD tx: -15.1%; DT40 TDP1 no CPT: 5.17µM*; HT1080NT lethal: -7.2%; IL-1B inflam inh: -1.5

How did Clc1nnc2c3ccccc3ccn12 do in these assays?
DT40 TDP1 CPT: 10.4%; HT1080 IDH1KD tx: 15.6%; DT40 TDP1 no CPT: 8.7%; HT1080NT lethal: 7.0%; IL-1B inflam inh: 5.6

Results for O=C(Nc1ccc(-c2cn3ccsc3n2)cc1)C1CCCC1 ?
DT40 TDP1 CPT: 14.6µM*; HT1080 IDH1KD tx: inconclusive; DT40 TDP1 no CPT: 16.4µM*; HT1080NT lethal: -20.5%; IL-1B inflam inh: 1.2
